Source: PubChem BioAssay
In the library only some 19% were active in any assay of this set; here they are far more common.
DT40 TDP1 CPT: qHTS for Inhibitors of human tyrosyl-DNA phosphodiesterase 1 (TDP1): qHTS in cells in presence of CPT | chicken DT40 Tdp1-/-;hTDP1 cells + 20 nM CPT, ATP luminescence, 48 h | Potency, µM (titrated, usually from 46.2 µM), without a hit: top-dose activity change, negative = growth inhibition, actives largely listed as inhibitors | hit rate 12% among 420,000 | AID 686979, 2013; note: potency is the fitted concentration of half-maximal effect; % is set by controls: 0 for no effect and ±100 for the full control effect; nearly all actives have a fitted effect of over 55% in size
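Cell growth measured by CellTiter-Glo luminescence after a minimum 48 h, 37 C compound exposure with 20 nM CPT in Tdp1-knockout DT40 cells stably expressing hTDP1, seeded 400/well; qHTS titration format.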
SW480 rereplic: A quantitative high throughput screen for small molecules that induce DNA re-replication in SW480 colon adenocarcinoma cells | SW480 DNA re-replication, Hoechst DNA content imaging, 48 h | Potency, µM (titrated, usually from 46.1 µM), for the others: at the highest dose re-replication activation, usual class: activators | hit rate 1.8% among 340,000; note: potency is the fitted concentration of half-maximal effect; % of control where 0% means no effect; nearly all actives have a fitted effect of over 55% in size
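Cells (250 per well) received 23 nL compound or DMSO by pin tool and were kept 48 hr at 37 C, 5% CO2. Nuclei were then stained with Hoechst for 40 min and scanned for DNA content.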
Chronic BCR inh: qHTS Assay to Find Inhibitors of Chronic Active B-Cell Receptor Signaling. ABC-DLBCL IkBa-CBG/CBR reporter, luminescence ratio, 4 h. Potency, µM (series often up to 46.1 µM), for inactives: at the top dose activity change, negative = inhibition, usual class: inhibitors. hit rate 0.05% among 340,000. AID 493014, 2011; active = well fitted inhibition curve with a large enough effect in the signal ratio, with a control signal flat, not every such curve was filed as active; inconclusive = small, poorly fitted or top-dose-only effect, or effect the other way, or a change in a side signal; the % refers to the signal ratio;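 note: potency is the fitted concentration of half-maximal effect; plate controls were basal doxycycline-induced cells for no effect and cells given 10 µM MG132 for full effect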
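TMD8 human ABC-DLBCL cells with doxycycline-inducible IκBα–green luciferase fusion and unfused red luciferase, in 0.5% FBS medium; compounds up to 46 uM, 4 h at 37C. Green/red luminescence ratio, filter-overlap corrected, fitted to concentration-response curves.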
MCF10A rereplic: A quantitative high throughput screen for small molecules that induce DNA re-replication in MCF 10a normal breast cells; MCF 10A DNA re-replication, Hoechst nuclear intensity, 48 h; Potency, µM (titrated, usually from 46.1 µM), for the others: at the top dose activity, positive = re-replication, hits mostly activators; hit rate 2.9% among 350,000; note: potency is the fitted concentration of half-maximal effect; % of control where 0% means no effect; nearly all actives have a fitted effect of over 50% in size
DT40 TDP1 no CPT: qHTS for Inhibitors of human tyrosyl-DNA phosphodiesterase 1 (TDP1): qHTS in cells in absence of CPT; hit rate 15% among 420,000; AID 686978, 2013; DT40 Tdp1-/- hTDP1 cells, no CPT, ATP luminescence, 48 h; Potency, µM (series often up to 46.2 µM), for inactives: at the highest dose activity change, negative = growth inhibition, hits mostly inhibitors; note: potency is the fitted concentration of half-maximal effect; % is set by controls: 0 for no effect and ±100 for the full control effect; nearly all actives have a fitted effect of over 55% in size
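No-CPT arm: Tdp1-/-;hTDP1 DT40 cells (400/well) plus compounds, incubated ≥48 hr at 37 °C. Readout CellTiter-Glo luminescence.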
IL1B secr inh: qHTS for Inhibitors of Inflammasome Signaling: IL-1-beta AlphaLISA Primary Screen; THP-1 LPS/ATP IL-1B secretion, AlphaLISA, 16 h; stronger effect = lower value; activity change, % at 57.5 µM; hit rate 4.7% among 360,000; AID 743279, 2014; in the data active = activity change below about -50%; inconclusive = mostly about -30% to -49%; note: % is set by controls: 0 for no effect and ±100 for the full control effect
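THP-1 cells pretreated 1 hr with compounds (up to 57.5 uM final), then stimulated with LPS (250 ng/mL final) plus ATP (1.25 mM final); secreted IL-1B measured by AlphaLISA after 16 hr, decreased signal indicating inhibition.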
* = called active by the depositor; ? = inconclusive; . = no result shown; [ ] = remark or other dose. Unless noted, calls come from the whole dose curve; as a rule, active = well fitted curve in the direction sought with a large enough effect; inconclusive = small, poorly fitted or top-dose-only effect, or another doubt; inactive = no such curve, though single readings can be large; an effect the other way counts as inactive or inconclusive.

SMILES	DT40 TDP1 CPT	SW480 rereplic	Chronic BCR inh	MCF10A rereplic	DT40 TDP1 no CPT	IL1B secr inh
CN(Cc1ccccc1C(F)(F)F)C(=O)C1CCC(=O)N(CC2CCCCC2)C1 (stereo not given)	-23.5%	.	.	.	-12.5%	8.5
Cc1nn(-c2ccccc2)c2sc(C(=O)Nc3ccc(Br)cc3)cc12	?	.	.	.	16.4µM*	.
Cc1cccn2c(=O)nc(SCC(=O)c3ccccc3)nc12	7.0%	-4.2%	?	-0.2%	-19.7%	-3.9
COc1ccc(C2=Nc3ccccc3N(C(=O)c3ccc4ncccc4c3)C2C(=O)NC(C)(C)C)cc1 (stereo not given)	13µM*	.	.	.	23.1µM*	0.7
C[C@@H]1[C@H](c2ccccc2)OCCS(=O)(=O)N1Cc1cccc(Cl)c1	?	.	.	.	12.6µM*	.
CCOc1ccc(N(CC)S(=O)(=O)c2cc(Br)cc3c2N(C(C)=O)C(C)C3)cc1 (stereo not given)	20.6µM*	.	.	.	7.31µM*	.
CN(C)c1ccc(C=C2SC(=S)NC2=O)cc1	0.3%	-0.4%	.	12.8%	?	12.6
COCCNC(=O)C(=O)NCC(c1cccnc1)N1CCN(c2ccccc2F)CC1 (stereo not given)	-19.8%	.	.	.	-28.9%	.
CNC(=S)NCc1ccc2[nH]c(C)cc2c1	2.2%	-31.3%	4.2%	0.3%	-13.0%	-12.5
CCNC(=O)C1(C)CCN(C(=O)c2c(F)cccc2F)C1 (stereo not given)	-4.2%	.	.	.	-5.6%	28.3
Nc1c(NC2CCCCC2)c2ccccc2oc1=O	?	2.3%	?	2.3%	16.4µM*	19.2
O=C(N/N=C/c1cc([N+](=O)[O-])ccc1O)Nc1ccccc1	?	?	?	?	?	110.8
CCOc1cc(C2C(C(=O)OC)=C(C)NC3=C2C(=O)c2ccccc23)c(Br)cc1OC (stereo not given)	-30.0%	.	.	.	?	.
Cc1cccc(S(=O)(=O)Nc2nc3ccccc3nc2NCC2CCCO2)c1 (stereo not given)	-10.4%	-8.7%	4.3%	-0.9%	2.3%	-11.0
COc1ccc(S(=O)(=O)NC2CC(=O)N(c3ccc(C)c(C)c3)C2)cc1 (stereo not given)	?	-91.4%	-5.9%	-7.7%	16.4µM*	-13.7
COc1cc(-c2coc3c(C(=O)NCc4ccc(N(C)C)cc4)cccc23)ccc1O	16.4µM*	.	.	.	?	-53.1*
COc1ccc(NC(=O)c2nc(SCc3ccc(F)cc3)ncc2Cl)cc1	-10.8%	.	.	.	?	.
CCCCCOc1ccc(Br)cc1CSC(=N)N	5.17µM*	?	-24.1%	?	2.31µM*	-96.9*
Cc1ccc(C(=O)OCn2ncc(Cl)c(Cl)c2=O)cc1	1.84µM*	?	?	3.66µM*	2.59µM*	-99.1*
CCCn1c(CCl)nc2cc(S(=O)(=O)N3CCOCC3)ccc21	4.2%	-4.3%	1.9%	-0.8%	-6.9%	36.5
Cc1nc(N2CCCC2)c2c(C(=O)Nc3cccc(C)c3C)c(C)oc2n1	2.1%	.	.	.	-12.6%	.
CC1=CC(C)(C(Cl)(Cl)Cl)C(C)=CC1=NO (stereo not given)	-12.7%	.	.	.	?	-24.2
COc1ccc(OC)c(S(=O)(=O)NC2CC(=O)N(c3ccc(C)c(C)c3)C2)c1 (stereo not given)	-25.4%	-29.0%	-3.6%	4.1%	-23.5%	3.1
COc1ccc2c(c1)c1c(c(=O)n(-c3ccccc3)c(=O)n1CC(=O)Nc1ccc(F)cc1)n2C	-2.1%	.	.	.	-5.7%	.
O=S(=O)(c1ccc2oc3ccccc3c2c1)N1CCCC1	-22.9%	2.7%	6.5%	3.5%	?	12.4
SMILES	DT40 TDP1 CPT	SW480 rereplic	Chronic BCR inh	MCF10A rereplic	DT40 TDP1 no CPT	IL1B secr inh
COc1ccc(C2=NN(C(=O)CSc3ncccn3)C(c3ccc(OC)cc3)C2)cc1 (stereo not given)	?	3.2%	-19.5%	6.2%	?	7.5
COc1cc(NC(=O)Cn2cc(C(=O)c3ccc(F)cc3)c(=O)c3ccc(C)nc32)cc(OC)c1	?	.	.	.	-25.0%	.
CC(=O)c1cccc(NC(=O)C2CCN(S(=O)(=O)c3ccc(C)cc3)CC2)c1	1.6%	-1.1%	-0.7%	-3.4%	-28.7%	-13.2
Cc1c(CCOC(=O)C23CC4CC(CC(C4)C2)C3)sc[n+]1Cc1ccccc1	?	-1.1%	1.9%	14.6%	10.3µM*	-15.2
COc1ccccc1CNC(=O)c1c[nH]c2ccc(S(=O)(=O)Nc3cc(C)cc(C)c3)cc2c1=O	?	.	-2.4%	.	20.6µM*	.
CCN(CC)C(=O)c1cc([N+](=O)[O-])cc2c1-c1ccc([N+](=O)[O-])cc1C2=C(C#N)C#N	0.651µM*	?	-1.3%	5.9%	16.4µM*	-15.7
CCCc1ccc(OC(=O)c2ccc(O)cc2Cl)cc1	?	7.7%	?	?	?	-84.3*
CCn1cc(C(=O)NCc2ccccc2OC)c(=O)c2cc(S(=O)(=O)N(C)C)ccc21	?	15.3%	?	14.5%	?	0.0
CC(C)(CNc1ccc(C(F)(F)F)cc1[N+](=O)[O-])N1CCOCC1	-12.0%	14.8%	?	-0.6%	-2.6%	0.5
CCN(C(=O)COC(=O)c1cccc(-n2cnnn2)c1)C1CCCCC1	11.5%	-0.5%	1.7%	-0.7%	1.2%	-9.6
COc1ccc(CC(N)c2csc(NC(=O)NCCc3ccc(OC)c(OC)c3)n2)cc1 (stereo not given)	18.4µM*	.	.	.	?	?
COCCN1C(=O)COc2ccccc2C1C(=O)Nc1c(C)cccc1C (stereo not given)	0.3%	.	.	.	-16.7%	35.4
COc1ccc(S(=O)(=O)Nc2cc(-c3cn4ccc(C)cc4n3)ccc2C)cc1OC	16.4µM*	.	.	.	16.4µM*	.
CCOC(=O)/C(N=Nc1ccc(C(=O)O)cc1[N+](=O)[O-])=C(\C)O	-16.3%	-66.5%	1.6%	3.66µM*	18.5%	0.0
Cc1cc(N2CCOCC2)nc(SCC(=O)c2ccccc2)n1	-12.1%	1.6%	?	3.3%	-18.0%	13.2
CN(Cc1nc(-c2ccncc2)no1)S(=O)(=O)c1ccc(Cl)cc1	?	-4.9%	10.1%	-6.4%	?	6.5
CC(C)n1c(SCC(=O)Nc2nc3ccccc3s2)nc2c1c(=O)n(C)c(=O)n2C	16.4µM*	?	.	?	20.6µM*	-52.1*
